Experimental data: PubChem BioAssay (Tox21)
Results filed as inconclusive are left out. Active and inactive are the calls of the source. Unless noted, the call rests on the fitted dose curve; in most records, active means well fitted curve in the direction sought with a large enough effect in the repeat runs; inconclusive means weak or mixed curves; inactive means no such curve, though single readings can be large; an effect the other way counts as inactive or inconclusive.

Tests used:
[1] = qHTS assay to identify small molecule antagonists of the estrogen related receptor (ERR) signaling pathway from Tox21 library - cell viability counter screen (AID 1224834); further: on the % scale 0 is the no-effect control and ±100 the full control effect; nearly all actives have a fitted effect of over 30% in size
Procedure, shortened: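 ERR cells, 2,000/well; 6 h settle at 37 C/5% CO2; pin-tool compound transfer in DMSO; 17.5 h at 37 C; CellTiter-Fluor, 30 min; fluorescence intensity.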

[2] = molecular target: Luciferin 4-monooxygenase (Photinus pyralis) (UniProt P08659); experiment: qHTS assay to identify small molecule inhibitors of firefly luciferase (AID 1224835); further: nearly all actives have a fitted effect of over 25% in size; further: potency means the concentration at half of the fitted maximal effect
Procedure, shortened: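 Quantitative HTS format; KM concentrations of both substrates. Purified P. pyralis FLuc activity quantified from luminescence images.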

[3] = qHTS assay to identify small molecule agonists of the constitutive androstane receptor (CAR) signaling pathway - cell viability counter screen (AID 1224836); further: on the % scale 0 is the no-effect control and ±100 the full control effect; nearly all actives have a fitted effect of over 45% in size
Procedure, shortened: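 Compound titrations (15 concentrations) went onto HepG2-CYP2B6-hCAR cells 4 h after seeding, alongside PK11195 at a final 0.75 uM; a 23 h, 37 C/5% CO2 incubation preceded CellTiter-Fluor viability measurement.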

[4] = qHTS assay to identify small molecule antagonists of the constitutive androstane receptor (CAR) signaling pathway - cell viability counter screen (AID 1224837); further: on the % scale 0 is the no-effect control and ±100 the full control effect; nearly all actives have a fitted effect of over 45% in size
Procedure, shortened: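 Viability was measured with CellTiter-Fluor in a HepG2 line carrying stably transfected hCAR and a CYP2B6-2.2kb construct. Cells were exposed for 23 hr at 37 C to 15 compound concentrations with 50 nM CITCO as agonist.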

[5] = qHTS assay to identify small molecule antagonists of the estrogen related receptor signaling pathway with the pleiotropic PPARgamma coactivator (PGC) from Tox21 10K library - cell viability counter screen (AID 1224840; active means well fitted cell-killing curve with a large enough effect in the repeat runs, not every such curve was filed as active; further: on the % scale 0 is the no-effect control and ±100 the full control effect; nearly all actives have a fitted effect of over 40% in size)
Procedure, shortened: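 Multiplexed viability counter screen in the PGC/ERR cell line: cells treated with DMSO-dissolved compounds for 17.5 hours at 37 C, then viability measured as CellTiter-Fluor fluorescence.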

[6] = qHTS assay to identify small molecule antagonists of the estrogen related receptor signaling pathway with the pleiotropic PPARgamma coactivator (PGC) from Tox21 10K library (AID 1224841; call rule not given here; further: on the % scale 0 is the no-effect control and ±100 the full control effect; actives are mostly falling curves and most rising ones were filed inactive; nearly all actives have a fitted effect of over 50% in size)
Procedure, shortened: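 Steps: plate 2,000 PGC/ERR cells per well; incubate 6 h at 37 C with 5% CO2; transfer compounds from DMSO stocks by pin tool; incubate 18 h at 37 C; add One-Glo; measure luminescence 30 min later.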

[7] = qHTS assay to identify small molecule agonists of the estrogen related receptor signaling pathway with the pleiotropic PPARgamma coactivator (PGC) from Tox21 10K library (AID 1224842); further: on the % scale 0 is the no-effect control and ±100 the full control effect; nearly all actives have a fitted effect of over 15% in size
Procedure, shortened: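 PGC/ERR reporter cells (NTP line) were seeded 2,000 per well, rested 6 h at 37 C/5% CO2, then pin-dosed with compounds in DMSO for 18 h at 37 C; luciferase read by One-Glo luminescence after 30 min at room temperature.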

[8] = molecular target: Thyrotropin receptor (Homo sapiens) (UniProt P16473); experiment: qHTS assay to identify small molecule agonists of the thyroid stimulating hormone receptor (TSHR) signaling pathway (AID 1224843; calls by dose curve; further: on the % scale 0 is the no-effect control and ±100 the full control effect; nearly all actives have a fitted effect of over 45% in size)
Procedure, shortened: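 Using 15 concentrations per compound in triplicate, cAMP production was monitored in TSHR-HEK293 cells after 30 min compound incubation at RT; HTRF reagents followed, with fluorescence intensity recorded after 1 h.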

[9] = qHTS assay to identify small molecule agonists of H2AX (AID 1224845; active means well fitted activation curve with a large enough effect in the signal ratio in the repeat runs, not every such curve was filed as active; the % refers to the signal ratio; further: on the % scale 0 is the no-effect control and ±100 the full control effect)
Procedure, shortened: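 Wild-type CHO-K1 cells plated overnight, then exposed 3 hr at 37C to compounds at 15 concentrations (0.76% DMSO). Lysed, then HTRF anti-pH2AX(S139)-cryptate/anti-H2AX-d2 detection after 24 hr at room temperature; emissions 665 and 620 nm.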

[10] = qHTS assay to identify small molecule agonists of the hypoxia (HIF-1) signaling pathway (AID 1224846; active means well fitted activation curve with a large enough effect in the signal ratio in the repeat runs, not every such curve was filed as active; the % refers to the signal ratio; further: on the % scale 0 is the no-effect control and ±100 the full control effect)
Procedure, shortened: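 Compounds from the Tox21 10K library, dissolved in DMSO, are tested for induction of a hypoxia response element–controlled beta-lactamase reporter in ME-180 cells. Exposure lasts 17 hrs at 37C after a 5 hr settling period, followed by CCF4-AM FRET substrate.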

[11] = qHTS assay to identify small molecule antagonists of the estrogen related receptor (ERR) signaling pathway from Tox21 library (AID 1224848); further: on the % scale 0 is the no-effect control and ±100 the full control effect; nearly all actives have a fitted effect of over 50% in size
Procedure, shortened: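 Tox21 10K compounds in DMSO tested for ERR pathway antagonism in NTP's ERR cell line; 18 h, 37 C exposure; ONE-Glo luminescence.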

[12] = qHTS assay to identify small molecule agonists of the estrogen related receptor (ERR) signaling pathway from Tox21 library (AID 1224849; calls by dose curve; further: on the % scale 0 is the no-effect control and ±100 the full control effect; nearly all actives have a fitted effect of over 15% in size); conditions: ERR reporter cell line, ONE-Glo luciferase, 18 h; at 92.4 µM (top of the series) unless noted
Procedure, shortened: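 Cells carrying the ERR reporter were plated and allowed to settle for 6 h, exposed to library compounds for 18 h at 37 C, then lysed with ONE-Glo and luminescence measured.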

[13] = qHTS RealTime-Glo MT Cell Viability Assay in HepG2 cells - 24 hour (AID 1224867); further: on the % scale 0 is the no-effect control and ±100 the full control effect; nearly all actives have a fitted effect of over 50% in size
Procedure, shortened: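 qHTS, HepG2, 600 cells/well, RealTime-Glo (NanoLuc + prosubstrate) added with cells; 5 h preincubation; DMSO compound addition; 37 C; luminescence at 0/8/16/24/32/40 h.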

[14] = qHTS RealTime-Glo MT Cell Viability Assay in HEK293 cells - 32 hour (AID 1224868); further: top concentration of the series differs between compounds; on the % scale 0 is the no-effect control and ±100 the full control effect; nearly all actives have a fitted effect of over 50% in size
Procedure, shortened: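 Assay medium contained NanoLuc luciferase plus cell-permeant prosubstrate, added with HEK293 cells at 600 cells/well. After 5 h at 37 C/5% CO2 compounds were added; plates stayed at 37 C for 40 h with serial luminescence reads.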

[15] = qHTS assay to identify small molecule agonists of the hypoxia (HIF-1) signaling pathway - cell viability counter screen (AID 1224844; calls by dose curve)
Procedure, shortened: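 Cytotoxicity was measured in parallel with the HRE-driven beta-lactamase readout: after 17 hrs of compound exposure at 37C, HRE-bla ME-180 cells received CellTiter-Glo and luminescence was recorded 30 min later.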

[16] = qHTS assay to identify small molecule agonists of H2AX - cell viability counter screen (AID 1224847; calls by dose curve; further: top concentration of the series differs between compounds; on the % scale 0 is the no-effect control and ±100 the full control effect; nearly all actives have a fitted effect of over 30% in size)
Procedure, shortened: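 Read-out: CellTiter-Glo luminescence, 30 min RT. Cells: wild-type CHO-K1, 1000/well, 10% FBS, plated overnight at 37C. Treatment: 15 concentrations, 3 hr, 37C, 0.76% DMSO.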

[17] = molecular target: Nuclear receptor subfamily 1 group I member 3 (Homo sapiens) (UniProt Q14994); experiment: qHTS assay to identify small molecule antagonists of the constitutive androstane receptor (CAR) signaling pathway (AID 1224838);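 further: HepG2 cells stably expressing hCAR with CYP2B6 luciferase reporter stimulated by CITCO; on the % scale 0 is the no-effect control and ±100 the full control effect; nearly all actives have a fitted effect of over 40% in size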
Procedure, shortened: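 Antagonist mode used CITCO at a final 50 nM to activate CAR in human hepatoma HepG2 cells carrying stable hCAR and a 2.2 kb CYP2B6 promoter-luciferase construct. Compounds were tested at 15 concentrations over 24 h, with luminescence as the end point.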

[18] = A CellTox Green Cytotoxicity Assay to monitor cytotoxicity in HEK293 cells - 0 hour (AID 1224869)
Procedure, shortened: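 Cells (HEK293, 600/well) and dye reagent are dispensed together. After 5 h at 37 C, 23 nL compound is pinned in. Plates stay at 37 C for 40 h with fluorescence read at 0h, 8h, 16h, 24h, 32h and 40h.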

[19] = molecular target: Nuclear receptor subfamily 1 group I member 3 (Homo sapiens) (UniProt Q14994); experiment: qHTS assay to identify small molecule agonists of the constitutive androstane receptor (CAR) signaling pathway (AID 1224839); further: potency means the concentration at half of the fitted maximal effect; nearly all actives have a fitted effect of over 15% in size
Procedure, shortened: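 In this screen, CAR-driven CYP2B6 promoter activity is measured by luminescence in HepG2-CYP2B6-hCAR cells after 24 h with test compounds and 0.75 uM PK11195 (final concentration).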

Nuclear receptor subfamily 1 group I member 3 (Homo sapiens), sequence (Q14994 whole entry, looked up): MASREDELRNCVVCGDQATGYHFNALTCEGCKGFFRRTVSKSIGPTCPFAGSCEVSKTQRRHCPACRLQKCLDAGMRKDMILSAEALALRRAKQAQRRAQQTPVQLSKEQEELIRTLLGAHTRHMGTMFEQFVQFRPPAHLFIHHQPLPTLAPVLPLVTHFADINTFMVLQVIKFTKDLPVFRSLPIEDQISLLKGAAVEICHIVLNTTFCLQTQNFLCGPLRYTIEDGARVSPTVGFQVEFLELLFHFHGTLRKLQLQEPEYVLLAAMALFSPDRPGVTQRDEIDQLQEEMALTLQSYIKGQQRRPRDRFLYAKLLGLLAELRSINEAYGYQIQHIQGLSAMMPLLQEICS
Luciferin 4-monooxygenase (Photinus pyralis), sequence (P08659 whole entry, looked up): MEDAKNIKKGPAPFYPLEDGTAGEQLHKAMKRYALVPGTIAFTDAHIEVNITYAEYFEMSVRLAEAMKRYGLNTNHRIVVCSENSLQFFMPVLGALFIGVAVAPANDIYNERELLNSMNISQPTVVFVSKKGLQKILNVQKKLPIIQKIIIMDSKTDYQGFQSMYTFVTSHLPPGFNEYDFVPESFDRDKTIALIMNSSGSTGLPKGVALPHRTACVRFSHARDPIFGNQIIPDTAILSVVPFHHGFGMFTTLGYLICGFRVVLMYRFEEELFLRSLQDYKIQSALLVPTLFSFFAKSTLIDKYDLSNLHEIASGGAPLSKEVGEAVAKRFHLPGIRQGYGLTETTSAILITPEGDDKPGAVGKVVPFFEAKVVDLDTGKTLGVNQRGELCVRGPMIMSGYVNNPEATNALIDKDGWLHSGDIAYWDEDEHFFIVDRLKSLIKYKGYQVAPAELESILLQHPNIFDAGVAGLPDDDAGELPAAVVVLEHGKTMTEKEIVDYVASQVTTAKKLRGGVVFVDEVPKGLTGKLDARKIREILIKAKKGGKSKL
Thyrotropin receptor (Homo sapiens), sequence (P16473 whole entry, looked up): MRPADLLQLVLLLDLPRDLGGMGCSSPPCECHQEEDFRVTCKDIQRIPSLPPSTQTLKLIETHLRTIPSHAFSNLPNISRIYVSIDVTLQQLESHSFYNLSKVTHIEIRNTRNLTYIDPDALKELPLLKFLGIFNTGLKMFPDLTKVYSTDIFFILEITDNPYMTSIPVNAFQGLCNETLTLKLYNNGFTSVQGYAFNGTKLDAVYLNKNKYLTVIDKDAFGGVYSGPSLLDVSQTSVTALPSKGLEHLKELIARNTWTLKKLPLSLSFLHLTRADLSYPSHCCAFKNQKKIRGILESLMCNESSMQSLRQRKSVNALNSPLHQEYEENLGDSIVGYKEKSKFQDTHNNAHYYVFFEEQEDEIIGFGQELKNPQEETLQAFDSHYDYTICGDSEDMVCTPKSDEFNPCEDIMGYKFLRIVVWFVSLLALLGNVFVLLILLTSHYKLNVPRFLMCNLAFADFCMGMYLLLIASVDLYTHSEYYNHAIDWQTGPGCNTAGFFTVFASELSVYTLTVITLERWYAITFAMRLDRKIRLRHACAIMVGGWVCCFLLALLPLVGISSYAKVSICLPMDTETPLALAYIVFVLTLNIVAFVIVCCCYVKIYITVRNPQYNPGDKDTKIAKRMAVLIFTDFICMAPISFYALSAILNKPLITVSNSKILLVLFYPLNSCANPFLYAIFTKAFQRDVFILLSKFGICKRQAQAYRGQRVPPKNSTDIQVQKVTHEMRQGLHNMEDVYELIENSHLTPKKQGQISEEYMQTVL

C/C(=C(\CCO)SS/C(CCO)=C(\C)N(C=O)Cc1cnc(C)nc1N)N(C=O)Cc1cnc(C)nc1N
inactive: Potency [1] | Potency [2] | Potency [3] | Potency [4] | Potency [5] | Potency [6] | Potency [7] | Potency [8] | Potency [9] | outcome [10] | Potency [11] | activity change, positive = activation [12] 3.66% [at 42.5 µM] | outcome [13] | Potency [14]

Cc1cc(C)n(CO)n1
inactive: Potency [1] | Potency [2] | Potency [3] | Potency [4] | Potency [5] | Potency [8] | Potency [15] | Potency [9] | outcome [10] | Potency [16] | outcome [13]

Cc1c(Nc2ncccc2C(=O)O)cccc1C(F)(F)F
active: Potency [2] 17.4 µM
inactive: Potency [1] | Potency [3] | Potency [4] | Potency [17] | Potency [5] | Potency [8] | Potency [9] | Potency [16] | outcome [13] | Potency [18]

C=Cc1ccc(C=C)cc1
inactive: Potency [1] | Potency [2] | Potency [3] | Potency [4] | Potency [5] | Potency [7] | Potency [8] | Potency [15] | Potency [9] | outcome [10] | Potency [11] | activity change, positive = activation [12] 3.76% | outcome [13] | Potency [14] | Potency [18]

O=C(O)CCc1nc2ccccc2[nH]1
inactive: Potency [1] | Potency [2] | Potency [3] | Potency [4] | Potency [17] | Potency [5] | Potency [15] | Potency [9] | outcome [13] | Potency [14] | Potency [18]

Cc1ccccc1CCO
inactive: Potency [1] | Potency [2] | Potency [3] | Potency [4] | Potency [5] | Potency [6] | Potency [7] | Potency [8] | Potency [15] | Potency [9] | outcome [10] | Potency [11] | activity change, positive = activation [12] -1.5% | outcome [13] | Potency [14] | Potency [18]

[O-][n+]1ccc(Cl)cc1
inactive: Potency [1] | Potency [2] | Potency [3] | Potency [4] | Potency [17] | Potency [5] | Potency [15] | Potency [9] | outcome [10] | Potency [16] | outcome [13] | Potency [14] | Potency [18]

CC(C)(C)NCC(O)COc1ccc(NC(=O)NC2CCCCC2)cc1 (centres undefined)
inactive: Potency [1] | Potency [2] | Potency [3] | Potency [4] | Potency [17] | Potency [5] | Potency [8] | Potency [15] | Potency [9] | Potency [18]

Cc1cccc(C)c1NC(=O)CN1CCCC1
inactive: Potency [1] | Potency [2] | Potency [3] | Potency [4] | Potency [5] | Potency [8] | Potency [15] | Potency [9] | outcome [10] | Potency [16] | outcome [13] | Potency [14] | Potency [18]

OCCc1ccncc1
inactive: Potency [1] | Potency [2] | Potency [3] | Potency [4] | Potency [5] | Potency [6] | Potency [7] | Potency [8] | Potency [15] | Potency [9] | outcome [10] | Potency [11] | activity change, positive = activation [12] 1.06% | outcome [13] | Potency [18]

CC(C)(C(=O)O)c1ccc(C(O)CCCN2CCC(C(O)(c3ccccc3)c3ccccc3)CC2)cc1 (centres undefined)
inactive: Potency [1] | Potency [2] | Potency [3] | Potency [4] | Potency [17] | Potency [5] | Potency [8] | Potency [9] | Potency [16] | outcome [13] | Potency [14] | Potency [18]

Clc1ccccc1-c1nc(-c2ccncc2)no1
inactive: Potency [1] | Potency [3] | Potency [4] | Potency [5] | Potency [8] | Potency [15] | Potency [9] | outcome [13]
active: Potency [2] 2.75 µM | Potency [19] 10.6 µM

CCC[Si](OC)(OC)OC
inactive: Potency [1] | Potency [2] | Potency [3] | Potency [4] | Potency [5] | Potency [6] | Potency [7] | Potency [8] | Potency [15] | Potency [9] | outcome [10] | Potency [11] | activity change, positive = activation [12] -6.41% | outcome [13] | Potency [14] | Potency [18]

CCN(CC)CC(=O)OCC(=O)[C@@]1(O)CC[C@H]2[C@@H]3CCC4=CC(=O)CC[C@]4(C)[C@H]3[C@@H](O)C[C@@]21C
inactive: Potency [1] | Potency [2] | Potency [3] | Potency [4] | Potency [17] | Potency [5] | Potency [8] | Potency [9] | Potency [16] | outcome [13] | Potency [14] | Potency [18]
